Compound activity deposited in PubChem BioAssay by National Center for Advancing Translational Sciences (NCATS).
In the library only some 3.9% were active in any assay of this set; here they are far more common.
PLK1 PBD inh – blocks phosphopeptide binding to human PLK1 polo-box domain; Plk1 PBD binding of FITC phosphopeptide, fluorescence polarization; 360,000 compounds, 2.8% hits; AID 720504; P53350; Potency, µM, for the others: max response, negative = inhibition, usual class: inhibitors; further: potency means the concentration at half of the fitted maximal effect; series mostly up to about 57 µM; on the % scale 0 is the no-effect control and ±100 the full control effect; nearly all actives have a fitted effect of over 65% in size
VDR inhibitor – vitamin D3 receptor (human) inhibition. VDR-SRC2-3 peptide fluorescence polarization, 2 h. AID 504847. Potency, µM, without a hit: max response, negative = inhibition, hits mostly inhibitors. P11473. 400,000 compounds, 0.93% hits; further: potency means the concentration at half of the fitted maximal effect; on the % scale 0 is the no-effect control and ±100 the full control effect
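Signal is fluorescence polarization, reporting how far test compounds block the interaction of VDR with the SRC2-3 coregulator peptide after a 2 h room-temperature incubation.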
Tb PFK inh – inhibitors of T. brucei phosphofructokinase. O15648. 330,000 compounds, 0.17% hits. AID 485367. Potency, µM (highest dose often 57.5 µM), without a hit: top-dose activity, negative = inhibition, actives largely listed as inhibitors. T. brucei PFK, ADP-Glo luminescence;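 further: potency means the concentration at half of the fitted maximal effect; 0% = uninhibited 1x PFK enzyme wells and -100% = no-enzyme wells; nearly all actives have a fitted effect of over 60% in size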
Target sequence (O15648 whole entry, looked up): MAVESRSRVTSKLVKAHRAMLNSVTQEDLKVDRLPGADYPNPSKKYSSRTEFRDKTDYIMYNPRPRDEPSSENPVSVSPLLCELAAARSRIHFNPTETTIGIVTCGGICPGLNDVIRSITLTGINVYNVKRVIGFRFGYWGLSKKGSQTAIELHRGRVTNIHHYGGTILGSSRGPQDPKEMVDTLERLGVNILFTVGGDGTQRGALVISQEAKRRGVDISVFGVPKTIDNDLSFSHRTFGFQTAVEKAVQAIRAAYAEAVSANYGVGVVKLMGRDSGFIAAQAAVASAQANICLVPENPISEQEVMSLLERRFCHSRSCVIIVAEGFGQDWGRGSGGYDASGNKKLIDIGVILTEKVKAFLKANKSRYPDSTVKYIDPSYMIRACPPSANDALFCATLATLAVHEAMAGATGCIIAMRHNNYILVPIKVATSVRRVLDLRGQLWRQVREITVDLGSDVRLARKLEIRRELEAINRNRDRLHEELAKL
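1.25 nM PFK with 0.5 mM F6P and 0.1 mM ATP in 0.1 M TEA pH 8.0, 5 mM MgCl2, incubated 45 min at room temperature; ADP measured by ADP-Glo luminescence; compounds titrated up to 57 uM.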
BRCA1 expr up – BRCA1 expression activation | MCF7-BRCA1-FFLuc reporter, luminescence, 48 h; response scale: scaled: vehicle 0%, 10 µM genistein 100% | Potency, µM (top dose mostly 46.1 µM), inactives show at the highest dose activation, usual class: activators | 380,000 compounds, 1.1% hits | AID 624202; further: potency means the concentration at half of the fitted maximal effect; nearly all actives have a fitted effect of over 80% in size
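Cells: MCF7-BRCA1-FFLuc, 2000/well. Exposure: 48 h, 37 °C, 5% CO2. Read: luminescence, 15 min post-substrate. Controls: genistein 10 microM (maximal activation), DMSO (neutral).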
USP1 UbRho – blocks human USP1/UAF1 cleavage of Ub-Rhodamine; shares compounds with VDR inhibitor; Ub-Rhodamine cleavage, fluorescence kinetic read; Potency, µM (doses to about 56.8 µM), inactives show top-dose activity change, negative = inhibition, most hits filed as inhibitors; 50 compounds, 50% hits
VDR inh confirm – inhibits human vitamin D receptor, primary hit validation. shares compounds with VDR inhibitor. VDR-coactivator inhibition assay, qHTS confirmation. Potency, µM, hits mostly inhibitors. 840 compounds, 89% hits. AID 602199; further: potency means the concentration at half of the fitted maximal effect
VDR FP – VDR (human) coactivator binding inhibition, fluorescein polarization; shares compounds with VDR inhibitor; AID 602200; Potency, µM (titrated, usually from 57.1 µM), without a hit: at the highest dose activity change, negative = inhibition, actives largely listed as inhibitors; 840 compounds, 48% hits; VDR-coactivator binding, fluorescein fluorescence polarization; further: potency means the concentration at half of the fitted maximal effect
VDR bla reporter – VDR (human) inhibition, cell-based beta-lactamase validation | AID 602202 | Potency, µM (titrated, usually from 46.1 µM), for inactives: top-dose activity change, negative = inhibition, most hits filed as inhibitors | 840 compounds, 23% hits | shares compounds with VDR inhibitor | VDR beta-lactamase reporter cells, FRET ratio; cells co-treated with VDR agonist LG190178; further: potency means the concentration at half of the fitted maximal effect; on the % scale 0 is the no-effect control and ±100 the full control effect
VDR viability – cell toxicity, VDR inhibitor hit counter-screen; shares compounds with VDR inhibitor; cytotoxicity counter-screen, cell viability, qHTS; Potency, µM (titrated, usually from 48.3 µM), for the others: at the top dose activity change, negative = cytotoxicity, most hits filed as cytotoxic; 840 compounds, 18% hits;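 further: potency means the concentration at half of the fitted maximal effect; plate controls were DMSO for no effect and high-concentration cycloheximide for full effect; nearly all actives have a fitted effect of over 75% in size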
* hit, by the source's call; ? = inconclusive; / = no result given; [ ] = another dose, or the depositor's remark. The call rests on the fitted dose curve; in most records, active means well fitted curve in the direction sought with a large enough effect; inconclusive means small, poorly fitted or top-dose-only effect, or another doubt; inactive means no such curve, though single readings can be large; an effect the other way counts as inactive or inconclusive.

SMILES	PLK1 PBD inh	VDR inhibitor	Tb PFK inh	BRCA1 expr up	VDR inh confirm	VDR FP	VDR bla reporter	VDR viability	others
CCN(CC)S(=O)(=O)c1cc(NC(=O)c2ccc3c(c2)NC(=O)C(C)S3)ccc1C (centres undefined)	8.44µM*	79.4µM*	-5.5%	-46.4%	21.2*	?	?	?
Cc1cccc2c1c1ccc3c(c1n2C)C(=O)C=CC3=O	?	22.4µM*	-9.4%	-22.0%	9.47*	12.6µM*	7.31µM*	8.91µM*
COc1ccc(S(=O)(=O)N2CCCOC2CNC(=O)C(=O)NCCO)cc1 (centres undefined)	-5.6%	/	/	20.8%	/	/	/	/
COC(=O)[C@@]1(Cc2ccc(F)cc2)[C@H]2c3cc(C(=O)N(C)C)n(CCc4ccccn4)c3C[C@H]2CN1C(=O)c1ccccc1	2.0%	8.6%	-6.7%	0.0%	/	/	/	/
O=C(CSc1nccn1-c1cccc(Cl)c1)Nc1ccc2c(c1)OCO2	/	11.2%	/	/	/	/	/	/
O=C(O)CSc1cc(NS(=O)(=O)c2ccc(Cl)cc2)c2ccccc2c1O	1.34µM*	3.55µM*	0.0%	-107.5%	29.9*	?	?	?
O=C(N[C@@H](Cc1ccccc1)C(=O)CCl)OCc1ccccc1	29.9µM*	5.62µM*	-16.3%	-70.0%	/	/	/	/	USP1 UbRho=26.4µM*
COC(=O)c1cc(=O)n(Cc2ccco2)c(=Nc2ccc(F)c(Cl)c2)s1	-14.3%	?	-2.4%	-73.4%	14.1*	12.6µM*	?	3.3%
O=C1C(=O)c2c(C(=O)c3ccccc3)coc2-c2ccccc21	?	3.16µM*	2.6%	-90.4%	4.23*	?	?	18.4µM*
COc1ccc(NC(=O)CCCN2C(=O)COc3ccc(C)cc32)cc1OC	/	13.8%	/	/	/	/	/	/
Nc1nc(NCCO)nc(N2CCCCCC2)c1[N+](=O)[O-]	2.3%	-18.0%	2.2%	14.4%	/	/	/	/
Cc1cc(C)c(S(=O)(=O)Nc2cc(SCC(=O)O)c(O)c3ccccc23)cc1C	1.5µM*	22.4µM*	-13.2%	-91.3%	5.32*	11.2µM*	0.2%	?
CCc1ccc(CNc2ccc3c(c2)ncn3C(C)(C)C)cc1	-6.7%	11.9%	-17.3%	?	/	/	/	/
Cc1sc2ccccc2[n+]1CCc1ccccc1	/	/	/	/	11.2*	7.94µM*	13.9%	3.8%
Cc1ccc(S(=O)(=O)N2CCCCC2)cc1NC(=O)CSc1ncccn1	?	-13.5%	0.9%	4.8%	/	/	/	/
Cc1oc2c(c1C(=O)c1ccccc1)C(=O)C(=O)c1ccccc1-2	?	?	1.3%	-91.7%	2.51*	3.16µM*	20.6µM*	3.36µM*
O=S1(=O)CC(N2CCSCC2)CN1Cc1cn(Cc2ccc(F)cc2)nn1 (centres undefined)	-11.7%	/	/	17.0%	/	/	/	/
CCc1ccc(/C=C/C(=O)c2ccc(S(=O)(=O)N(C)C)cc2)cc1	-8.9%	?	-1.5%	-36.6%	?	6.31µM*	32.8%	?
Cn1c(SCC(=O)c2ccccc2)nnc1-c1ccc(O)cc1	-7.6%	-21.4%	2.5%	17.2%	/	/	/	/
Cn1c(N)c(C(=O)COC(=O)Cc2c(F)cccc2Cl)c(=O)n(C)c1=O	2.1%	2.5%	0.0%	-17.8%	/	/	/	/
CN(C)S(=O)(=O)c1ccc2c(c1)/C(=C/c1cc3c([nH]1)CCCC3)C(=O)N2	3.0%	-18.7%	-11.7%	-12.3%	/	/	/	/	USP1 UbRho=46.9µM*
CC(C)c1ccc(/C=c2\sc3nc(-c4ccncc4)nn3c2=O)cc1	-30.0%	22.4µM*	-5.6%[0.46 µM]	39.7%	2.67*	?	-6.9%	17.7%
C=CCOc1cccn2c(N(C)C(=O)c3ccccc3F)c(CC)nc12	-10.9%	/	/	0.0%	/	/	/	/
COc1ccc(OC)c(NS(=O)(=O)c2ccc(N3CCCCS3(=O)=O)cc2)c1	/	8.1%	/	/	/	/	/	/
COc1ccc(-c2cc(C(F)(F)F)nc(N)n2)cc1	-8.9%	-8.0%	0.7%	2.5%	/	/	/	/
SMILES	PLK1 PBD inh	VDR inhibitor	Tb PFK inh	BRCA1 expr up	VDR inh confirm	VDR FP	VDR bla reporter	VDR viability	others
CN(C)c1ccc(NC(=O)CSc2nnc(-c3ccco3)c(-c3ccco3)n2)cc1	-17.4%	6.2%	12.7%	-29.8%	/	/	/	/
Nc1ccc(-c2nnn(Cc3ccccc3)n2)cc1	-12.4%	7.0%	/	67.3%	/	/	/	/
CC1CCc2c(sc(NC(=O)CCC(=O)O)c2C(=O)NC2CC2)C1 (centres undefined)	5.32µM*	56.2µM*	?	-10.5%	26.7*	28.2µM*	10.2%	-5.3%
Nc1ncnc(Nc2ccccc2Oc2ccccc2)n1	1.2%	-8.0%	/	0.0%	/	/	/	/
Cc1ccc(/C=c2\sc3nc(-c4cccnc4)nn3c2=O)cc1	-12.7%	?	6.9%	6.4%	2.24*	1.12µM*	2.7%	17.8%
Cc1ccc(NC(=O)Nc2ccc3c(c2)nc(C)n3C)cc1	-6.1%	-12.6%	-3.9%	33.4%	/	/	/	/
CCOC(=O)c1ccc(N2C(=O)c3[nH]nc(-c4ccc(OC)cc4)c3C2c2ccc(C)cc2)cc1 (centres undefined)	/	-13.8%	/	-65.7%	/	/	/	/
O=C(Oc1ccc(Br)cc1C(=O)/C=C/c1ccccc1F)c1ccco1	-16.0%	44.7µM*	/	-9.9%	?	7.08µM*	-8.6%	?
COc1ccc(NC(=O)c2cccc(N3C(=O)c4cccc([N+](=O)[O-])c4C3=O)c2)cc1	-13.8%	-29.3%	-0.6%	0.0%	/	/	/	/
CCOC(=O)C1=C(Cc2ccc(OC)cc2)C(=O)c2ccccc2C1=O	11.9µM*	7.94µM*	20.2%	-83.3%	0.708*	?	23.1µM*	?
CCc1ccc(/C=C(/C#N)c2nc(-c3ccc(C)cc3)cs2)cc1	/	-16.2%	/	0.0%	/	/	/	/
O=S1(=O)N[C@@H](Cc2ccccc2)COc2cc(N3CCC[C@H]3CO)ccc21	4.4%	/	/	-6.3%	/	/	/	/
Cc1noc(C)c1CSCC(=O)Nc1ccccc1N1CCCCC1	/	/	0.4%	/	/	/	/	/
O=C(/C(=C/c1ccc(Cl)cc1)c1nc2ccccc2[nH]1)c1cccs1	-11.4%	17.8µM*	-6.8%	-82.0%	9.47*	?	6.51µM*	8.2µM*
CN(c1ccccc1)c1ccc(/C=C(/CCC(=O)O)c2nc3ccccc3s2)cc1[N+](=O)[O-]	?	-13.5%	/	-31.1%	/	/	/	/
Cc1nc(N=Nc2ccc(C(=O)O)cc2)c(COP(=O)(O)O)c(C=O)c1O	/	-3.1%	/	/	/	/	/	/	USP1 UbRho=5.91µM*
